The record followed here is the supplement of paper PMC10600219.

Where a name gives a salt, the structure may show the parent alone. Whole data set: some 2,800 compounds, median “cell viability relative to vehicle” near 0.98, cut for the lowest 2% near 0.45. For the sample, the lowest values were picked, then their nearest neighbours and some compounds at random.

The test system of the assay is NCI-H2228 alectinib-DTP. The assay can be described thus: cell viability relative to vehicle (fraction of vehicle); NCI-H2228 is an ALK-positive lung cancer line and DTP means drug-tolerant persister; higher = less growth inhibition. To be noted: 100 nM; treatment time 6 days. The procedure, abridged: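 Values give cell viability as a fraction of vehicle-treated cells. Parental and drug-tolerant persister NCI-H2228 cells (persisters made with 1000 nM of a targeted drug for 13 days) were exposed in 384-well plates to the 3114-agent TargetMol anti-cancer compound library at 100 nM, with DMSO as vehicle. ATP was then read after 6 days by the CellTiter-Glo 3D Cell Viability Assay.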
As for `Nc1c(S(=O)(=O)c2ccccc2)c2nc3ccccc3nc2n1-c1ccc(F)cc1`, the cell viability was determined as 1.11. The same measure for `Cc1cccc(C)c1N(CC(=O)Nc1ccc(-c2ncon2)cc1)C(=O)C1CCS(=O)(=O)CC1` [Amenamevir]: 0.926; for `CC(C)=CC(=O)CCC(=O)N1CCN(Cc2cc3nc(-c4cccc5[nH]ncc45)nc(N4CCOCC4)c3s2)CC1`: 0.892; for `O=C1Nc2ccccc2/C1=C/c1ccc(F)cc1`: 1.04. The figure for `N#Cc1c(-c2ccccc2)cc(-c2cc(Br)ccc2O)[nH]c1=O` is 0.907; for `CC/C(=C(/c1ccc(/C=C/C(=O)O)cc1)c1ccc2[nH]ncc2c1)c1ccc(F)cc1Cl` it is 1.07. The figure for `CCOC(=O)c1c(C)[nH]c(C=C2C(=O)Nc3ccccc32)c1C` [VEGFR2 Kinase Inhibitor I] is 1.19; for `COc1c(O[C@@H]2O[C@H](CO)[C@@H](O)[C@H](O)[C@H]2O)cc2occ(-c3ccc(O)cc3)c(=O)c2c1O` [Tectoridin] it is 1.03; for `Cc1[nH]c2ccccc2c1CCNC(=O)c1cccs1` it is 0.919. Take `CN(C)Cc1ccc(S(=O)(=O)n2ccc(/C=C/C(=O)NO)c2)cc1` [Resminostat hydrochloride]: the cell viability was determined as 1.15. For `Cc1[nH]c2ccccc2c1CCNCc1ccc(/C=C/C(=O)NO)cc1` [Panobinostat], the cell viability came to 0.22. The same measure for `Cc1ccc(S(=O)(=O)Nc2cc(C(F)(F)F)ccc2C(=O)Nc2nc(-c3ccccc3)cs2)cc1`: 0.852; for `CCC(=O)O[C@]1(C(=O)CO)CC[C@H]2[C@@H]3CCC4=CC(=O)CC[C@]4(C)[C@H]3CC[C@@]21C` [17 alpha-propionate]: 0.936; for `NC[C@H]1OB(O)c2c(OCCCO)cccc21` [Epetraborole hydrochloride]: 1.11. For the compound `Cc1cc(O)c(-c2ccc(C(C)CN)cc2)c2c1[nH]c(=O)c1sccc12` (stereo unspecified), the cell viability was determined as 0.15. For the compound `O=C1C[C@@H](c2ccccc2)Oc2cc(O)cc(O)c21` [Pinocembrin], the cell viability came to 0.964.

In the case of `C[C@H](CCOc1cccc(CC(=O)O)c1)N(Cc1cccc(C(F)(F)F)c1Cl)CC(c1ccccc1)c1ccccc1`, the cell viability was found to be 0.781. Consider `C=C1CC[C@H]2C(=C)CC[C@H]3C(=C)C(=O)O[C@@H]3[C@@H]12` [Dehydrocostus Lactone], for which the cell viability turned out to be 0.984. The figure for `CC(C)=CCC[C@](C)(O)[C@H]1CC[C@]2(C)[C@@H]1[C@H](O)C[C@@H]1[C@@]3(C)CC[C@H](O)C(C)(C)[C@@H]3CC[C@]12C` [(20S)-Protopanaxadiol] is 0.908; for `Cc1c(-c2ccc(N3CCc4cccc(C(=O)Nc5nc6ccccc6s5)c4C3)nc2C(=O)O)cnn1CC12CC3CC(CC(C3)C1)C2` it is 0.806; for `CCn1cc(C(=O)O)c(=O)c2c(N)c(F)c(NC3CCCCC3)cc21` it is 1.1.
